# Results filed as inconclusive are left out. Values without a mark were called inactive. Calls follow the shape of the dose curve; as a rule, active = well fitted curve in the direction sought with a large enough effect in the repeat runs; inconclusive = weak or mixed curves; inactive = no such curve, though single readings can be large; an effect the other way counts as inactive or inconclusive.
# Test system: not listed separately
# Experiment: qHTS assay to identify small molecule antagonists of the constitutive androstane receptor (CAR) signaling pathway - cell viability counter screen (AID 1224837); also: nearly all actives have a fitted effect of over 45% in size
# Details: HepG2-CYP2B6-hCAR viability, CellTiter-Fluor, 23 h, co-treated with 50 nM CITCO; series mostly up to 92.4 µM; activity change, negative = cytotoxicity: at the top concentration
# In short: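 HepG2-CYP2B6-hCAR cells, 2500/well, 4 hr pre-incubation; compound titration, 15 conc.; CITCO 50 nM final; 23 hr, 37 C/5% CO2; CellTiter-Fluor, fluorescence intensity.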
# % is scaled to controls: 0 for no effect and ±100 for the full control effect.
row,Compound,"activity change, negative = cytotoxicity"
1,O=C(O)CCCc1ccccc1,3.37% [at 42.5 µM]
2,CO/N=C(/C(=O)N[C@@H]1C(=O)N2C(C(=O)OCOC(=O)C(C)(C)C)=C(C)CS[C@H]12)c1csc(N)n1,11.3% [at 42.5 µM]
3,Cc1cc2c(cc1S(N)(=O)=O)S(=O)(=O)CCC2,5.69% [at 42.5 µM]
4,Cc1cc(O)cc2c1O[C@](C)(CCC[C@H](C)CCC[C@H](C)CCCC(C)C)CC2,-5.64% [at 42.5 µM]
5,CCOC(=O)c1c(C)n(C)c2ccc(O)cc12,5.62% [at 42.5 µM]
6,O=C(CCCN1CCN(c2ccccn2)CC1)c1ccc(F)cc1,-1.38% [at 42.5 µM]
7,CCS(=O)(=O)c1ccc(OC)c(C(=O)OC)c1,2.02% [at 42.5 µM]
8,CC1=CC(C)C(C=O)CC1 (stereo not drawn),0.665%
9,CCOC(=O)C(=O)OCC,0.422%
10,Cn1c(N)c(N=O)c(=O)n(C)c1=O,-13.1%
11,Cc1sccc1Br,8.48% [at 42.5 µM]
12,CCCCCSCCCCC,6.14%
13,CC(=O)OCC(=O)[C@@]1(O)CCC2C3CCC4=CC(=O)CC[C@]4(C)C3[C@@H](O)C[C@@]21C (stereo partly drawn),-1.22% [at 42.5 µM]
14,O=Cc1cccc([N+](=O)[O-])c1,-0.286%
15,CN(C(=O)c1c(O)c2ccccc2n(C)c1=O)c1ccccc1,2.69% [at 42.5 µM]
16,CC(C)CCCC(C)N (stereo not drawn),-5.07% [at 42.5 µM]
17,CCCCOCCOCCOCCCC,1.71%
18,NS(=O)(=O)c1cc(C(=O)O)cc(N2CCCC2)c1Oc1ccccc1,5.46% [at 42.5 µM]

# Molecular target: Nuclear receptor subfamily 1 group I member 3 (Homo sapiens) (UniProt Q14994)
# Experiment: qHTS assay to identify small molecule antagonists of the constitutive androstane receptor (CAR) signaling pathway (AID 1224838);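 also: HepG2 cells stably expressing hCAR with CYP2B6 luciferase reporter stimulated by CITCO; nearly all actives have a fitted effect of over 40% in size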
# Details: HepG2-CYP2B6-hCAR luciferase, CITCO-stimulated, 24 h; series mostly up to 92.4 µM; activity, negative = inhibition: at the top concentration
# In short: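 HepG2-CYP2B6-hCAR cells; 4 h pre-incubation; cpd (15 conc) + CITCO 50 nM final; 24 h, 37 C/5% CO2; ONE-Glo, luminescence.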
# Nuclear receptor subfamily 1 group I member 3 (Homo sapiens), sequence (Q14994 whole entry, looked up): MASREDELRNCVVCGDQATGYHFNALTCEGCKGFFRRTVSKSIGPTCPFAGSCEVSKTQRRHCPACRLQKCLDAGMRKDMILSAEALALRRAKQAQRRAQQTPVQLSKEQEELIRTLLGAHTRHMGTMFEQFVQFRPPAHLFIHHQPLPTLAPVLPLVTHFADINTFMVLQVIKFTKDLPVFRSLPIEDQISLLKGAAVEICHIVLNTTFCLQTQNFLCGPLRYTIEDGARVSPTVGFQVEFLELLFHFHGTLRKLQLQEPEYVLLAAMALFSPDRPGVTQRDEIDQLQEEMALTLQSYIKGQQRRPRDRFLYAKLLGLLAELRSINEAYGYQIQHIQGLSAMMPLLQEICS
row,Compound,"activity, negative = inhibition"
1,CC(C)(C)c1nnc(NS(=O)(=O)c2ccccc2)s1,-2.7% [at 42.5 µM]
2,c1ccc(CC2=NCCN2)cc1,-1.2% [at 42.5 µM]
3,CCCCCCCCCCCCN(CCCCCCCCCCCC)CCCCCCCCCCCC,-16.7%
4,COC(C)(C)CCCC(C)CC=O (stereo not drawn),8.04%
5,C=CCS(=O)(=O)O,-15.5%
6,COCCCOCCCOC,3.77%
7,NS(=O)(=O)c1ccc(C(=O)O)cc1,-11.3% [at 42.5 µM]
8,COc1c(N2C[C@@H]3CCCN[C@@H]3C2)c(F)cc2c(=O)c(C(=O)O)cn(C3CC3)c12,-8.71% [at 42.5 µM]
9,COC(=O)c1ccc(C)cc1C1=NC(C)(C(C)C)C(=O)N1 (stereo not drawn),5.71%
10,CS(=O)(=O)O,0.293%
11,CC(=O)c1ccccc1O,-18.8%
12,Cc1ccc(C#N)cc1,-4.4%
13,O=C(O)c1ccccc1OP(=O)(O)O,8.07% [at 42.5 µM]
14,O=c1[nH]c(=O)n([C@H]2C[C@H](O)[C@@H](CO)O2)cc1I,188% [at 42.5 µM]
15,CC(C)NC(=O)NC(C)C,6.5%
16,CCOC(=O)[C@H](CCc1ccccc1)N[C@@H](C)C(=O)N1[C@H](C(=O)O)C[C@@H]2CCC[C@@H]21,-4.92% [at 42.5 µM]
17,COc1cc(C(=O)N2CCCCCCC2)cc(OC)c1OC,9.63% [at 42.5 µM]
18,O=C(O)CCCc1ccccc1,2.68% [at 42.5 µM]

row,Compound,"activity, negative = inhibition"
1,CO/N=C(/C(=O)N[C@@H]1C(=O)N2C(C(=O)OCOC(=O)C(C)(C)C)=C(C)CS[C@H]12)c1csc(N)n1,0.799% [at 42.5 µM]
2,Cc1cc2c(cc1S(N)(=O)=O)S(=O)(=O)CCC2,-19.7% [at 42.5 µM]
3,Cc1cc(O)cc2c1O[C@](C)(CCC[C@H](C)CCC[C@H](C)CCCC(C)C)CC2,-5.92% [at 42.5 µM]
4,CCOC(=O)c1c(C)n(C)c2ccc(O)cc12,114% [at 42.5 µM]
5,O=C(CCCN1CCN(c2ccccn2)CC1)c1ccc(F)cc1,4.11% [at 42.5 µM]
6,CCS(=O)(=O)c1ccc(OC)c(C(=O)OC)c1,-8.2% [at 42.5 µM]
7,CC1=CC(C)C(C=O)CC1 (stereo not drawn),-6.58%
8,CCOC(=O)C(=O)OCC,-0.824%
9,Cn1c(N)c(N=O)c(=O)n(C)c1=O,22.7%
10,Cc1sccc1Br,6.82% [at 42.5 µM]
11,CCCCCSCCCCC,-3.86%
12,CC(=O)OCC(=O)[C@@]1(O)CCC2C3CCC4=CC(=O)CC[C@]4(C)C3[C@@H](O)C[C@@]21C (stereo partly drawn),-2.56% [at 42.5 µM]
13,O=Cc1cccc([N+](=O)[O-])c1,4.28%
14,CN(C(=O)c1c(O)c2ccccc2n(C)c1=O)c1ccccc1,12% [at 42.5 µM]
15,CC(C)CCCC(C)N (stereo not drawn),6.22% [at 42.5 µM]
16,CCCCOCCOCCOCCCC,-7.33%
17,NS(=O)(=O)c1cc(C(=O)O)cc(N2CCCC2)c1Oc1ccccc1,11.2% [at 42.5 µM]
